From PubChem BioAssay come the findings set out here.

Assay [1] is described as follows: small molecules captured by biotinylated probe aFSTL3 – biochemical, small-molecule microarray, fluorescence 635/667, stem cell growth factor project, primary screen (AID 1064).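 Also: measures binding of the biotinylated anti-FSTL3 antibody to printed compounds.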 As to conditions: higher = more signal.
The nature of assay [2]: binders from COS7 lysate, DM2A8 probe, primary screen, torsin A project, cell lysate, small-molecule microarray, fluorescence 635/667 (AID 1065). As to conditions: higher = more signal, COS7 lysate expressing mutant human TOR1A.
Assay [3] is described as follows: small molecules captured by biotinylated probe aFGF2 – biochemical, small-molecule microarray, fluorescence 635/667, stem cell growth factor project, primary screen (AID 1067).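 Also: measures binding of biotinylated aFGF2 protein to printed compounds on slides; z-score merges feature fluorescence and signal-to-noise across triplicate slides.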 As to conditions: higher = more signal.
The nature of assay [4]: small molecules captured by biotinylated probe aFGF10 – biochemical, small-molecule microarray, fluorescence 635/667, stem cell growth factor project, primary screen (AID 1071).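 Also: score merges 667 nm spot intensity and signal to noise from triplicate slides.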 As to conditions: higher = more signal.
In assay [5] the target is Neurogenic locus notch homolog protein 2 (Homo sapiens) (UniProt Q04721). Kind of assay: small molecules binding Notch2 protein – biochemical, small-molecule microarray, 635 nm fluorescence, stem cell growth factors, primary screen (AID 1073). To be noted: higher = more signal.
Assay [6] addresses Pro-neuregulin-1, membrane-bound isoform (Homo sapiens) (UniProt Q02297). Kind of assay: small molecules binding neuregulin-1 protein – biochemical, small-molecule microarray, fluorescence 635/667, psychiatric disease protein project, primary screen (AID 1075).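 Also: score combines 667 nm spot fluorescence with signal to noise.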 To be noted: NRG1 binding, 635 nm fluorescence, higher = more signal.
Assay [7] deals with Neuregulin-1 EGF-like domain. Kind of assay: small molecules binding NRG1 EGF domain – biochemical, small-molecule microarray, 635 nm fluorescence, primary screen (AID 1081).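 Also: binding of the protein to compounds printed on small-molecule microarray slides.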 To be noted: higher = more signal.
The nature of assay [8]: FRG1 expression reporter modulators in myotubes – cell-based, C2C12 myotubes, firefly/Renilla luciferase, luminescence, FRG1 inhibition for FSHD, primary screen (AID 1084). To be noted: FRG1 promoter luciferase, higher = more signal, called active from +8 up or from −8 down.
A short description of assay [9]: small molecules captured by biotinylated probe aFST – biochemical, small-molecule microarray, fluorescence 635/667, stem cell growth factor project, primary screen (AID 1086).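 Also: score merges 667 nm fluorescence with signal-to-noise of each printed compound spot.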 To be noted: higher = more signal.
Assay [10] is described as follows: binders of probe aHhip on microarray, primary screen, stem cell growth factor project, biochemical, small-molecule microarray, fluorescence 635/667 (AID 1087).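 Also: score merges spot fluorescence at 667nm with spot signal to noise ratio.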 To be noted: higher = more signal.
The subject of assay [11] is PRMT1 (protein arginine N-methyltransferase 1). Kind of assay: small molecules binding arginine methyltransferase PRMT1 – biochemical, small-molecule microarray, 635 nm fluorescence, primary screen (AID 1088).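 Also: binding of Prmt1 protein to compounds spotted on small-molecule microarray slides.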 To be noted: higher = more signal.
Assay [12] can be described thus: growth effects on S. cerevisiae YJM789 – YJM789 clinical isolate, OD600, 24 h, basal, primary screen (AID 1089).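 Also: growth of clinical yeast isolate S. cerevisiae YJM 789 seeded 1000 cells per well; test concentration not given here.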 As to conditions: higher = more signal, called active from +8 up or from −8 down.
Assay [13] in a line: S. pombe growth modifiers, basal conditions – strain 972, OD600, 24 h, no modulator, primary screen (AID 1090).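 Also: basal condition with compound alone and no growth modifier present; test concentration not given here.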 To be noted: S. pombe 972 growth, higher = more signal, called active from +8 up or from −8 down.
Assay [14] in a line: budding yeast growth modifiers under rapamycin – strain BY4716, OD600, 96 h, primary screen (AID 1091). Also: test concentration not given here. To be noted: S. cerevisiae BY4716 + rapamycin, higher = more signal, called active from +8 up or from −8 down.
The target of assay [15] is Torsin-1A-interacting protein 2 (Homo sapiens) (UniProt Q8NFQ8). Kind of assay: small molecules binding lysate-expressed LULL1 – cell lysate, human LULL1 lysate, 635/667 nm fluorescence, primary screen (AID 1092).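 Also: probe is lysate of COS7 cells overexpressing human LULL1; score merges per-feature 667 nm fluorescence with signal-to-noise.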 To be noted: small-molecule microarray, hLULL1 lysate binding, 635 nm fluorescence; higher = more signal.
Torsin-1A-interacting protein 2 (Homo sapiens), sequence (Q8NFQ8 whole entry, looked up): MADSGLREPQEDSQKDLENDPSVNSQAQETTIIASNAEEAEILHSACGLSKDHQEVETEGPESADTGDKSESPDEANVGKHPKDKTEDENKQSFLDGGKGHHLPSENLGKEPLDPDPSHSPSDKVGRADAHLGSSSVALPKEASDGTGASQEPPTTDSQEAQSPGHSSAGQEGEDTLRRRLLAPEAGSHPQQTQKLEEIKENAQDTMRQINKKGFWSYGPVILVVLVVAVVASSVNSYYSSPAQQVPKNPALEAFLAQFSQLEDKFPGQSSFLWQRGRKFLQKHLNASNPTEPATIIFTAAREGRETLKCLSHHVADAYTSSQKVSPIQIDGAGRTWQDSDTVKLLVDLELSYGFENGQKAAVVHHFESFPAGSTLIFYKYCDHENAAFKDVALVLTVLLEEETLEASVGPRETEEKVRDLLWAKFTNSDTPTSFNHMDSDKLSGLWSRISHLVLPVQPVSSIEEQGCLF
Assay [16] in a line: optical density change of DRC41 E. coli – strain DRC41, OD650, 24 h, E. coli filamentation project, primary screen (AID 1093).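 Also: MC1000 strain lacking acrAB efflux and sulA so SOS filamentation is blocked; test concentration not given here.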 To be noted: E. coli DRC41 growth, higher = more signal, called active from +8 up or from −8 down.
A short description of assay [17]: probe aLefty2 binding to arrayed compounds – biochemical, biotinylated probe, 635/667 nm fluorescence, primary screen (AID 1094).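 Also: score merges spot fluorescence near 667 nm with spot signal-to-noise ratio.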 To be noted: small-molecule microarray, higher = more signal.
Assay [18] has as its system Noggin (protein binding on small-molecule microarray). Kind of assay: small molecules binding Noggin protein – biochemical, 635/667 nm fluorescence, primary screen (AID 1095).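 Also: score merges 667 nm feature fluorescence with signal to noise over triplicate slides.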 As to conditions: 635 nm fluorescence, higher = more signal.
For assay [19], the target named is Neurogenic locus notch homolog protein 3 (Homo sapiens) (UniProt Q9UM47). Kind of assay: small molecules binding NOTCH3 protein – biochemical, 635/667 nm fluorescence, primary screen (AID 1096). To be noted: small-molecule microarray, 635 nm fluorescence, higher = more signal.
Neurogenic locus notch homolog protein 3 (Homo sapiens), sequence (Q9UM47 whole entry, looked up): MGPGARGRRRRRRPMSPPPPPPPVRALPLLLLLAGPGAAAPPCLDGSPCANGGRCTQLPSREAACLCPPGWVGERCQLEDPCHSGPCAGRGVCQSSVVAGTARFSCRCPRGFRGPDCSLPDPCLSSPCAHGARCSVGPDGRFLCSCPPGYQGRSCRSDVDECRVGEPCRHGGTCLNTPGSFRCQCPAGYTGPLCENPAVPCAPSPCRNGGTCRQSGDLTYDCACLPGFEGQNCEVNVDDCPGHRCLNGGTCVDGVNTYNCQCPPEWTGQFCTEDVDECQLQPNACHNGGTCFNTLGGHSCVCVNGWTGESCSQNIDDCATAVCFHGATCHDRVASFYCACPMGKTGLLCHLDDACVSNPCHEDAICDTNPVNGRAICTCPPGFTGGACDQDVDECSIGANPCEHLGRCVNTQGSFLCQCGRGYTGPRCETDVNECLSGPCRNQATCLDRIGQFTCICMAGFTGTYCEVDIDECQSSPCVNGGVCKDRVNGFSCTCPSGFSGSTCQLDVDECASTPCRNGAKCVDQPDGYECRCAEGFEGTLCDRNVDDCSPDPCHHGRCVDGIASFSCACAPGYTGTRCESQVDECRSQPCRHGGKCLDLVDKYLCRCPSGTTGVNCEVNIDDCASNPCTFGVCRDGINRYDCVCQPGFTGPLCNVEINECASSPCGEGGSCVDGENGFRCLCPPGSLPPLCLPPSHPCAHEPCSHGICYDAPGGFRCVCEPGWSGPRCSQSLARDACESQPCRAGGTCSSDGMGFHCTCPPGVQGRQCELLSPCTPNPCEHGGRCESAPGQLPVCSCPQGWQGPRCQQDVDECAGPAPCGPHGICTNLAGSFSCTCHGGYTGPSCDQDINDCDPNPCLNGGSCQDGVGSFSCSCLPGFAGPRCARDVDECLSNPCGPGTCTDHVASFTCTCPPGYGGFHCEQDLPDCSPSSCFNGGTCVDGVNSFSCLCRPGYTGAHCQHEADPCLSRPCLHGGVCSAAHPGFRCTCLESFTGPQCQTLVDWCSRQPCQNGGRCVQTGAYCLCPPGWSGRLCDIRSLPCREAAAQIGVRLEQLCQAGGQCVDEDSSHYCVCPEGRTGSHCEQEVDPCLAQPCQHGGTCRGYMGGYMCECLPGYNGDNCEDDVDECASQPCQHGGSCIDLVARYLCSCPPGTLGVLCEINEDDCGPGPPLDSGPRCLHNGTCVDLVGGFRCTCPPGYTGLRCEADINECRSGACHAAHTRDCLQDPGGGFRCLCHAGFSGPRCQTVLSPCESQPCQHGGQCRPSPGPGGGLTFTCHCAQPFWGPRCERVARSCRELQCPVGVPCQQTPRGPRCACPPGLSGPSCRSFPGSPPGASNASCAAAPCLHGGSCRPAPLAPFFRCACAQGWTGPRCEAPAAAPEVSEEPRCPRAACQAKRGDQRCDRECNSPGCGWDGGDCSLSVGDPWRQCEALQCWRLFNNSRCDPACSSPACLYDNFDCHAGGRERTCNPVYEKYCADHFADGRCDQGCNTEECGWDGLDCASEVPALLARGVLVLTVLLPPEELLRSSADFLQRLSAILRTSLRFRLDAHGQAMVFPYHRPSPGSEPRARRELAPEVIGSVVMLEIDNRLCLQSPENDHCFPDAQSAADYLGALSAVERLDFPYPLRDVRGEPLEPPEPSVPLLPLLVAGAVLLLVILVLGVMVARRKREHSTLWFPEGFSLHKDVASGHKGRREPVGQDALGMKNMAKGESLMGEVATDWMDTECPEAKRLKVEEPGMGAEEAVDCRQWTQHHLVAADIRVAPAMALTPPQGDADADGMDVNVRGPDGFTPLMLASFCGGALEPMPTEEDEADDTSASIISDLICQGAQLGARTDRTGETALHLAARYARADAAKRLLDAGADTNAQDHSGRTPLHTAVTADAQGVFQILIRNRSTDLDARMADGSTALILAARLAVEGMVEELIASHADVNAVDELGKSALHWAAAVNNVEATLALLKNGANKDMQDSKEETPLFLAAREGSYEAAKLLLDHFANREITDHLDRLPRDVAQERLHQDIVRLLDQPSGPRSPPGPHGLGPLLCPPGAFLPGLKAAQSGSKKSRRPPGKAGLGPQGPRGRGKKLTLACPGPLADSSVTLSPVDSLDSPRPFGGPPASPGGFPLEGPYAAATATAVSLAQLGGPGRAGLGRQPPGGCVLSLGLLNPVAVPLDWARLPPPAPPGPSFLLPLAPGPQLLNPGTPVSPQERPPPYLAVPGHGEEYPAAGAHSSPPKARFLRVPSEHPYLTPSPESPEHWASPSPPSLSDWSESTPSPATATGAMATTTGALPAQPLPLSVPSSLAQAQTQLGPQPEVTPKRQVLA
The nature of assay [20]: probe aEGFR binding to arrayed compounds – biochemical, biotinylated probe, 635/667 nm fluorescence, primary screen (AID 1097).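 Also: probe is a biotinylated anti-EGFR antibody binding compounds printed on slides; score combines fluorescence near 667 nm and signal to noise of each spot.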 As to conditions: small-molecule microarray, higher = more signal.

The structures appear in SMILES notation. Activity calls are given as the source filed them.

Pro-neuregulin-1, membrane-bound isoform (Homo sapiens), sequence (Q02297 whole entry, looked up, the tested form may be a part, canonical isoform): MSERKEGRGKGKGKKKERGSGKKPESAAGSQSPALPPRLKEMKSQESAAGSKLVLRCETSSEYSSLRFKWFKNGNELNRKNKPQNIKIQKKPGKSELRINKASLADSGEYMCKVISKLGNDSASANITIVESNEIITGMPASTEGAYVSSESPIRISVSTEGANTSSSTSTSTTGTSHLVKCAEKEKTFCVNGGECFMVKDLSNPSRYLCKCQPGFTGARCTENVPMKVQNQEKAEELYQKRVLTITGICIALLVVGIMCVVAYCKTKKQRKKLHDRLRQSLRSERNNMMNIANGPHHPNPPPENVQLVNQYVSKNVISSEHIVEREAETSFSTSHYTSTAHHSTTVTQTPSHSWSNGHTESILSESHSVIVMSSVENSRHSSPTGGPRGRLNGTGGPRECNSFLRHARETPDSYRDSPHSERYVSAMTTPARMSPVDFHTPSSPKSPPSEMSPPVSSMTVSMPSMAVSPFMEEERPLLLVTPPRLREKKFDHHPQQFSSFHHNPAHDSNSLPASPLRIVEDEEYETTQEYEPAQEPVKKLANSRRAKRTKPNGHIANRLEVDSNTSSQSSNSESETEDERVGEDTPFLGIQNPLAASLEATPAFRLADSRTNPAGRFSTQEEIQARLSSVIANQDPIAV

Consider `COC(=O)[C@H](C)NC(=O)CCC1CC(OC(=O)NCc2cccc3ccccc23)CC2(CCCC(COC(=O)NCC3CCCCC3)O2)O1` (stereo not given in full), for which the composite z-score in assay [1] is -0.641; in assay [2] it was 0.585; in assay [3], -0.0775; in assay [4] it was 0.406; in assay [5] it was 1.34; in assay [6], 1.06. Moreover, the composite z-score was 1.16 in assay [7]; 0.715 in [9]; 0.21 in assay [10]; 1.55 in assay [11]; 3.37 in assay [15]; -0.114 in assay [17]. The composite z-score stood at 0.918 in [18], 1.06 in assay [19] and 0.0278 in [20]. For the same compound, the z-score in assay [8] was 0.619 (inactive); in assay [12], -0.0166 (inactive); in assay [13], 0.633 (inactive); in [14], -0.825 (inactive); in assay [16], -0.639 (inactive).
As to `COC(=O)C1=C(C)[C@@H](O)[C@@H](C)[C@H](c2c(OC)c(OC)c(C)c(OC)c2OC)O1`, the composite z-score in assay [1] is -0.511; in assay [2], 0.487; in assay [3], -0.131; in [4] it was 0.166; in [5], 0.239; in assay [6], -0.412. The composite z-score is 0.0778 in assay [7]; 0.0017 in assay [9]; -0.0645 in [10]; -0.462 in assay [11]; -0.166 in assay [15]; -0.142 in assay [17]. Also, the composite z-score in assay [18] is 0.461; in [19], 0.105; in [20], -0.106. For the same compound, the z-score in assay [8] was -0.298 (inactive); in [12] it was 0.645 (inactive); in assay [13], 0.629 (inactive); in assay [14] it was -0.22 (inactive); in assay [16] it was 0.164 (inactive).
With `Cc1ccc(S(=O)(=O)N[C@@H]2COC(=O)[C@H](C)COC(=O)CC=C[C@H]2C)cc1`, the composite z-score in [1] was -0.618; in [2], 0.133; in assay [3], -0.121; in assay [4], 0.305; in assay [5], -0.0058; in assay [6], -0.0185. In addition, the composite z-score in assay [7] is -0.228; in [9], -0.0468; in [10], 0.176; in [11], -0.365; in [15], -0.366; in assay [17] it was -0.18. Also, the composite z-score in [18] was 0.984; in [19], 0.566; in assay [20], -0.215. Besides, the z-score was -0.564 (inactive) in assay [8]; 1.4 (inactive) in [12]; 1.05 (inactive) in assay [13]; 1.2 (inactive) in assay [14]; -0.234 (inactive) in assay [16].
On to `COCCCNC(=O)[C@@]1(CCS(=O)(=O)c2ccccc2)N=C(c2ccc(OCCCO)cc2)O[C@H]1c1ccccc1`, for which the composite z-score worked out at 0.958 in assay [1]; 1.5 in assay [2]; 0.378 in assay [3]; 1.18 in [4]; 0.674 in assay [5]; 1.25 in [6]. For the same compound, the composite z-score in [7] worked out at 1.31; in assay [9] it was 0.56; in [10], 2.04; in [11] it was 1.38; in [15], 3.43; in assay [17], 0.888. For the same compound, the composite z-score in assay [18] is 0.0483; in assay [19], -0.0936; in assay [20], 0.592. For the same compound, the z-score in assay [8] is -1.23 (inactive); in [12], -0.67 (inactive); in [13], -0.692 (inactive); in assay [14] it was -0.757 (inactive); in assay [16], 2.54 (inactive).
Take `CCOC(=O)[C@H](CC(C)C)NC(=O)CCC1CC(OC(=O)NCCc2ccc(F)cc2)CC2(CCCC(COC(=O)NCc3ccccc3)O2)O1` (stereo not given in full): the composite z-score was -0.969 in [1]; 0.561 in assay [2]; 0.0131 in assay [3]; 1.02 in assay [4]; 0.769 in [5]; 1.13 in assay [6]. Further, the composite z-score is 1.28 in assay [7]; 0.223 in assay [9]; 0.0695 in assay [10]; 1.57 in [11]; 2.24 in [15]; -0.0778 in [17]. In addition, the composite z-score in [18] was found to be 1.46; in assay [19], 0.828; in [20], 0.0338. Moreover, the z-score in [8] is 2.94 (inactive); in [12] it was -0.341 (inactive); in [13], -0.265 (inactive); in [14] it was 0.707 (inactive); in assay [16], -0.206 (inactive).
